Bioassay records (PubChem BioAssay)
Hits are enriched below; roughly 0.77% of the tested compounds scored in any of these assays.
RmlCD inh 1536: blocks M. tuberculosis RmlC and RmlD coupled enzymes; P9WH09+P9WH11; RmlC+RmlD coupled enzyme assay, percent inhibition; primary screen in compound mixtures; inhibition, % at 3.6 µM; hit rate 0.03% among 160,000; AID 1533; in the data active = inhibition mostly above about 34%, no sharp cut-off
RecA splice inh: blocks M. tuberculosis RecA intein splicing | cell-free RecA intein splicing, fluorescence | inhibition, % (test concentration not listed) | hit rate 0.75% among 290,000 | AID 2221; in the data active = inhibition above about 30%;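 also: 0% = vehicle wells and 100% = reference inhibitor control wells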
Target sequence (P9WHJ3 whole entry, looked up, canonical isoform): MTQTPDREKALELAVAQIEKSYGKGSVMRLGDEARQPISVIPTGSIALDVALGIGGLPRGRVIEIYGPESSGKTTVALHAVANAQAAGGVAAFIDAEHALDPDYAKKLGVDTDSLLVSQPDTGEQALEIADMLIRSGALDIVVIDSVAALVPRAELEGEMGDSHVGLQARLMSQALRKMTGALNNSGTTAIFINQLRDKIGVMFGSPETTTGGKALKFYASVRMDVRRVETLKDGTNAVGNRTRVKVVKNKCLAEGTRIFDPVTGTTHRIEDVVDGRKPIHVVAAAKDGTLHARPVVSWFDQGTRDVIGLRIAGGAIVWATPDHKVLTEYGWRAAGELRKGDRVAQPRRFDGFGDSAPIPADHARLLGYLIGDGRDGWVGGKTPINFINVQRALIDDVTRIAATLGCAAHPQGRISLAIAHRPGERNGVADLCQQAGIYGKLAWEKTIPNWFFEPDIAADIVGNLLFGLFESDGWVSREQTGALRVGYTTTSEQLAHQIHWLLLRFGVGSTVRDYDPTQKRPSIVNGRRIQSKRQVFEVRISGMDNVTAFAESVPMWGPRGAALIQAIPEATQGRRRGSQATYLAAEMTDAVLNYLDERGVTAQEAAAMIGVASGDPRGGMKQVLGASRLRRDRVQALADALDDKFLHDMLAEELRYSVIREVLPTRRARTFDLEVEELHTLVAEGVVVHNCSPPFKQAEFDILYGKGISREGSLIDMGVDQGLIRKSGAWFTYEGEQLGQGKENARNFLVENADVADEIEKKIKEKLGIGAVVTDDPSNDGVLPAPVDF
GFP chromo cs: counter-screen GFP chromophore formation inhibition | EC50, µM | AID 434968 | shares compounds with RecA splice inh | cell-free GFP chromophore formation, fluorescence | hit rate 83% among 2,100; call rule not given here
An asterisk follows results filed as active; / = not tested or not shown.

SMILES	RmlCD inh 1536	RecA splice inh	GFP chromo cs
CCN(CC)C(=O)Cn1c(=O)n(-c2ccccc2)c(=O)n1CC(=O)N(CC)CC	14.2	1.0	/
O=C(NCc1ccccc1Cl)C1CCN(C(=O)c2ccco2)CC1	/	-0.7	/
CN(C)CCNC(=O)COc1ccc(C23CC4CC(CC(C4)C2)C3)cc1	9.4	0.4	/
CCCCCN(C(=O)CCC(=O)OCc1cc(C(C)=O)ccc1OC)c1c(N)n(CCCC)c(=O)[nH]c1=O	/	2.6	/
COCCn1c(SCC(=O)NC2CCCCC2)nnc1-c1ccco1	/	-1.5	/
CCOC(=O)Cc1[nH]nc2c1C(c1cc(OC)ccc1OC)C(C#N)=C(N)O2 (stereo not given)	-3.1	62.6*	4.56*
CCc1ccc2c(c1)C(NC(C)=O)C(=O)N2CCN1CCOCC1 (stereo not given)	/	49.3*	>38
COc1ccc(N2CCN(c3nc(Cl)nc(N4CCOCC4)n3)CC2)cc1	-6.4	-1.0	/
CS(=O)(=O)c1ccc(-n2nnc3ccccc32)c([N+](=O)[O-])c1	/	-2.6	/
O=C(CCl)N1N=C(c2cccs2)CC1c1ccco1 (stereo not given)	3.7	62.6*	31.1*
CSc1nc2c(c(=O)[nH]1)C(c1cccc(Cl)c1)CC(=O)N2 (stereo not given)	9.2	2.4	/
COc1ccc(NC(=O)c2cc(S(=O)(=O)N(Cc3ccccc3)c3ccccc3)ccc2Cl)cn1	9.4	1.3	/
Cc1ccc(Cl)cc1NC(=S)N1CCCCCC1	/	0.4	/
CCCOc1ccc(C2C(C#N)=C(N)Oc3nc[nH]c(=O)c32)cc1OC (stereo not given)	/	0.5	/
Cc1ccc(C(=O)c2ccccc2C(=O)OCC(=O)NC(C)(C)C)cc1	-2.6	-3.4	/
CN1CCc2nc(SCC(=O)Nc3ccc(F)cc3)c(C#N)cc2C1	9.2	32.8*	/
COC(=O)C1=C(C)OC(N)=C(C#N)C1c1ccc(OC)c(CSc2ccccn2)c1 (stereo not given)	/	-1.2	/
CCOC(=O)c1sc(NC(=O)CSc2nncs2)c(C(=O)OCC)c1C	-9.8	0.1	/
N#CC1=C(N)SC(N)=C(C#N)C1CCc1ccccc1	8.6	0.1	/
CC(C)=C(C#N)c1nc2ccccc2s1	/	0.3	/
O=C1/C(=C/c2ccccc2F)SC(=S)N1CCC(=O)N1CCCCC1CCO (stereo not given)	/	21.9	/
Cc1ccc(NC(=O)Nc2ccc3c(c2)OCO3)nc1	16.3	/	/
Cc1nn(-c2ccccc2)c2c1C(c1ccc(F)cc1F)C(C#N)=C(N)O2 (stereo not given)	/	50.4*	3.9*
COC(=O)c1c(N)sc(Cc2ccccc2)c1C	-6.2	15.0	/
O=C1CCCC2=C1C(c1ccncc1)n1c(nc3ccccc31)N2 (stereo not given)	2.6	-1.8	/
SMILES	RmlCD inh 1536	RecA splice inh	GFP chromo cs
O=C(C1CCC(C(=O)N2CCc3ccccc32)CC1)N1CCc2ccccc21 (stereo not given)	-8.6	-0.8	/
COc1ccc(OCCCC(=O)OCC(=O)Nc2ccc(Cl)cn2)cc1	/	1.1	/
O=C(O)CSc1nnc(Cn2c(=O)sc3ccccc32)n1-c1cccc(Cl)c1	19.8	-3.6	/
Cc1ccc2c(c1)C1C=CCC1C(C(=O)O)N2 (stereo not given)	/	6.3	/
Cc1ccc(C[n+]2ccccc2)cc1	/	1.6	/
N#Cc1c(NC(=O)COC(=O)C2CC3C=CC2C3)oc(-c2ccccc2)c1-c1ccccc1 (stereo not given)	-10.9	25.4	/
CNC(=O)c1c(NC(=O)CS(=O)(=O)c2ccc(Cl)cc2)sc(C)c1C	/	-1.5	/
C=CCNC1=C(Cl)C(=O)c2ccccc2C1=O	/	34.5*	18.6*
Cc1cc(Cl)ccc1OC(C)C(=O)NN=C1CCCCCC1 (stereo not given)	/	1.3	/
CN1N=C(C(C)(C)C)CC1=O	-7.3	35.6*	18.6*
O=C(CSc1nc2ccc(Cl)cc2[nH]1)NCc1ccco1	/	3.5	/
COc1cc(/C=C/C(=O)c2ccc(NS(=O)(=O)c3ccc(C)cc3)cc2)cc(OC)c1O	9.7	-4.3	/
COc1ccccc1/C=C/C=N/NC(=O)CCn1cnc2ccccc21	-6.6	1.5	/
CC1OC(Nc2cccc3ccccc23)C(O)C(O)C1O (stereo not given)	-4.1	45.8*	>38
O=C(NCc1cccnc1)/C(=C\c1ccc(-c2ccc(Br)cc2)o1)S(=O)(=O)c1ccccc1	7.6	51.4*	29.4*
CC1=NN(c2ccccc2)C(=O)C1N=Nc1cccc(O)c1 (stereo not given)	/	2.8	/
CCN(CC)CCCN(C(=O)c1cccc(C)c1)c1nc(-c2ccc(OC)cc2)cs1	/	3.8	/
CCN(CC)c1ccc2cc(-c3nc(-c4ccc(OC)cc4)cs3)c(=O)oc2c1	16.0	/	/
CCOC(=O)C1=C(C)N=c2s/c(=C\c3ccc(O)c([N+](=O)[O-])c3)c(=O)n2C1c1ccccc1OC (stereo not given)	/	-1.5	/
Cn1cnc([N+](=O)[O-])c1Sc1ccc(Br)cc1	-4.6	25.4	/
c1cncc(CNc2ncnc3sc4c(c23)CCCC4)c1	-10.0	36.5*	>38
CNc1cc(Cl)c2nonc2c1[N+](=O)[O-]	-3.7	85.8*	7.7*
Cc1ccc(SCc2[nH]nc3c2C(c2ccc(C)o2)C(C#N)=C(N)O3)cc1 (stereo not given)	21.8	36.5*	>12
O=C1/C(=C/Nc2ccc3c(c2)OCO3)CCc2ccccc21	/	49.0*	3.24*
O=C1c2ccccc2-c2cccnc21	/	0.6	/
SMILES	RmlCD inh 1536	RecA splice inh	GFP chromo cs
CCOC(=O)c1nc(C)n(-c2ccc(Cl)cc2)n1	9.1	49.0*	>38
COC(=O)C1=C(C)OC(N)=C(C#N)C1c1c(C)nn(-c2ccccc2)c1Cl (stereo not given)	/	5.1	/
CS(=O)(=O)c1ncc(Cl)c(C(=O)Nc2ccc(N3CCOCC3)cc2)n1	-14.3	45.1*	38*
O=C(C(=O)N1CC=C(c2ccccc2)CC1)c1c[nH]c2ccccc12	5.8	0.4	/
O=c1oc2cc(Oc3c([N+](=O)[O-])cc(C(F)(F)F)cc3[N+](=O)[O-])ccc2c2c1CCCC2	10.6	41.5*	0.962*
O=C(Oc1cccc(N2C(=O)CCC2=O)c1)c1ccccc1	/	2.1	/
c1ccc(Sc2ncnc3ccccc23)cc1	10.6	39.8*	/
COc1ccc(Nc2ccc(Nc3ccc(OC)cc3)nn2)cc1	6.0	-2.3	/
C#CCOc1ccc(OC)cc1C(c1c(C)[nH][nH]c1=O)c1c(C)[nH][nH]c1=O	/	94.9*	0.413*
O=S(=O)(c1ccc(Cl)c(Cl)c1)c1snnc1-c1ccccc1	5.0	80.4*	1.35*
CCCC(=O)OCCNc1cc(Sc2nccn2C)c2nonc2c1[N+](=O)[O-]	-11.0	90.2*	3.88*
COc1ccc(CN(C)C(=O)CCl)cc1	-15.3	/	/
Cc1ccc(C)c(S(=O)(=O)Nc2ccc(O)c3ccccc23)c1	/	95.2*	0.228*
Cc1ccc(S(=O)(=O)Cc2cc(F)c([N+](=O)[O-])cc2[N+](=O)[O-])cc1	/	34.6*	22.8*
